According to paper PMC7862700, “An all-to-all approach to the identification of sequence-specific readers for epigenetic DNA modifications on cytosine”:

Experiments:
Assay in all cases: DAPPL (digital affinity profiling via proximity ligation, sequencing); 10 mM Tris-HCl pH 7.5, 50 mM NaCl, 1 mM DTT, 4% glycerol, room temperature, 30 min; GST-TFs on glutathione beads, 16-mer random dsDNA library, 0.1% formaldehyde crosslink after washing; high values mean tight binding
Details in all cases: protein: recombinant; tags: N-terminal GST; dsDNA, one strand shown
ERF = molecular target: T1, ERF (Homo sapiens, UniProt P50548 1-548)
T1 sequence: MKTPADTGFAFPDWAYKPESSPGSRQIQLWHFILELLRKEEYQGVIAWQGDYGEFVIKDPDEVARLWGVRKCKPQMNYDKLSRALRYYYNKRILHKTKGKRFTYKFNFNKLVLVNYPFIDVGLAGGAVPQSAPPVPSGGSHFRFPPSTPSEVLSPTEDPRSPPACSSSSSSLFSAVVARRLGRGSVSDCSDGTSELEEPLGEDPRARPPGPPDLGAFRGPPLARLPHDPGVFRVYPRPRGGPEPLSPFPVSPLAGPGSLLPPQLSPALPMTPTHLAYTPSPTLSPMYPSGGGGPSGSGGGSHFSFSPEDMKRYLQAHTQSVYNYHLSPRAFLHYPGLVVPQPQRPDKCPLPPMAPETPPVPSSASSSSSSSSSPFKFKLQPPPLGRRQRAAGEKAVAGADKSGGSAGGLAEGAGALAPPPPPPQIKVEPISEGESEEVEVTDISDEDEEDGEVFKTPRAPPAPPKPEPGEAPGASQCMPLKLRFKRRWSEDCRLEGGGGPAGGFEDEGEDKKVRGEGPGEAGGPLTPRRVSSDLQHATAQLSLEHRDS
Procedure, shortened: (§1)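 The binding signal reported is, for every hexamer, its read frequency for a factor over its read frequency for the tag-only sample. Reads came from pools of yeast-expressed, GST-fused human transcription factors on glutathione beads, barcoded with DNA and mixed with that sample, which were incubated with 200 nmole of a random double-stranded 16-mer DNA library in Tris/NaCl/DTT/glycerol buffer at room temperature for 30 min. After washing, the pools were crosslinked with 0.1% formaldehyde, proximity-ligated with BsaI/T4 ligase for 1 h at 37 °C, PCR-amplified and sequenced on an Illumina NextSeq500.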

ETV3L = molecular target: T2, ETV3L (Homo sapiens, UniProt Q6ZN32 1-361)
T2 sequence: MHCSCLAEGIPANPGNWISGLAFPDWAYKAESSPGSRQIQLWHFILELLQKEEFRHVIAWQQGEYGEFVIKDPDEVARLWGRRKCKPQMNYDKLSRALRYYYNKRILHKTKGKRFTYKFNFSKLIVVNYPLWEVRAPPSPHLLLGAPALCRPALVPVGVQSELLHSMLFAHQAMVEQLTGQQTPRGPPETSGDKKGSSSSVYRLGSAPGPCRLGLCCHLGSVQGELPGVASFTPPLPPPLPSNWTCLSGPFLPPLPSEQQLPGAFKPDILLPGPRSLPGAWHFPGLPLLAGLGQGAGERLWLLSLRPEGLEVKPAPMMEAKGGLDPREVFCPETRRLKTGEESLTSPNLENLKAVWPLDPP
Procedure, shortened: as §1

ETS2 = molecular target: T3, ETS2 (Homo sapiens, UniProt P15036 1-469)
T3 sequence: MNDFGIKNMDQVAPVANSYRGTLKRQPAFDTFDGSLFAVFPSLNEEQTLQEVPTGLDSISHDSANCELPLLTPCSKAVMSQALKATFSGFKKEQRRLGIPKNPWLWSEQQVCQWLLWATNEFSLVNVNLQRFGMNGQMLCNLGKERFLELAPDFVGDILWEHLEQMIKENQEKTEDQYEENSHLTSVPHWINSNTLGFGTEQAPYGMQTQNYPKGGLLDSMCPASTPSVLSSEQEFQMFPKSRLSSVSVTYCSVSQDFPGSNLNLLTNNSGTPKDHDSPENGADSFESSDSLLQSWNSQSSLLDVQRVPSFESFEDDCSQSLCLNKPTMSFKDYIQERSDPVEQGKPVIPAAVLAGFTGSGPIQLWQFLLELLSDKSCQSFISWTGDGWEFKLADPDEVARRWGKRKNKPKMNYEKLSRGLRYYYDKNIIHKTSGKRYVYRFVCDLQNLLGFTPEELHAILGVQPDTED
Procedure, shortened: as §1

SPDEF = molecular target: T4, SPDEF (Homo sapiens, UniProt O95238 1-335)
T4 sequence: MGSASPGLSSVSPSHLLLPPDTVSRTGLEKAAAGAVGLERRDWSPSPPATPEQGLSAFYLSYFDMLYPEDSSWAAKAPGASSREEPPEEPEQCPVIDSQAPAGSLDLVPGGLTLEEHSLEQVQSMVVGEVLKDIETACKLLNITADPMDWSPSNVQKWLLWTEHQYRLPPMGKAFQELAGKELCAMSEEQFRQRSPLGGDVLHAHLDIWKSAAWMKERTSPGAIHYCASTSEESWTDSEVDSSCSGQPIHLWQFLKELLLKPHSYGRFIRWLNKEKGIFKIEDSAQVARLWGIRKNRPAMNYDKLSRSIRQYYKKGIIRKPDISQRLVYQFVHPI
Procedure, shortened: as §1

ETV7 = molecular target: T5, ETV7 (Homo sapiens, UniProt Q9Y603 1-341)
T5 sequence: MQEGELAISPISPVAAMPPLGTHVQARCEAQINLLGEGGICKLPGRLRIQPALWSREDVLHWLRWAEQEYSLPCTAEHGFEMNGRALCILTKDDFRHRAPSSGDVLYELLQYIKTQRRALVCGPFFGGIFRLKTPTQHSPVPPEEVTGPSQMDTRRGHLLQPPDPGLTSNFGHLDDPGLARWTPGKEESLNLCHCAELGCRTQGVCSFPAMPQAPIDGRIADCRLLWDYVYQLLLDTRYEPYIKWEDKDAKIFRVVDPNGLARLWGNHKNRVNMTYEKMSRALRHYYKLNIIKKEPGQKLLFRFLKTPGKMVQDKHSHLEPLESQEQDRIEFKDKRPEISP
Procedure, shortened: as §1

ETV3 = molecular target: T6, ETV3 (Homo sapiens, UniProt P41162-2 1-143)
T6 sequence: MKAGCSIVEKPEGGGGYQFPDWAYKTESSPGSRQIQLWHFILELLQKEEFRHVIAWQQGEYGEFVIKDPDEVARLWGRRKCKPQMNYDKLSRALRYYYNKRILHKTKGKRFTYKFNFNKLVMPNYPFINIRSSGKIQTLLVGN
Procedure, shortened: as §1

ETV6 = ETV6 (Homo sapiens, UniProt P41212 1-452)
Procedure, shortened: as §1

Sequence of ETV6 (P41212 whole entry): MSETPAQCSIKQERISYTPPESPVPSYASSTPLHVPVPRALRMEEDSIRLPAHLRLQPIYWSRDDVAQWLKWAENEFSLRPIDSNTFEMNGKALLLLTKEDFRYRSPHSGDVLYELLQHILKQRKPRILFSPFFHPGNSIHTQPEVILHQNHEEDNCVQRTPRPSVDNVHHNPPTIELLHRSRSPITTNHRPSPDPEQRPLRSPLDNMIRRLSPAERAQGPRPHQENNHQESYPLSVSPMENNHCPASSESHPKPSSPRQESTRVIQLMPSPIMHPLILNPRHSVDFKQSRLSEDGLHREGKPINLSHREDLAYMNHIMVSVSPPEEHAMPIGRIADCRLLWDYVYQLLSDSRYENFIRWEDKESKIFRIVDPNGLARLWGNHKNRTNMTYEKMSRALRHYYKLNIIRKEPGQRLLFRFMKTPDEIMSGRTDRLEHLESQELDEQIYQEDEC

Sequence	binding signal (ERF)	binding signal (ETV3L)	binding signal (ETS2)	binding signal (SPDEF)	binding signal (ETV7)	binding signal (ETV3)	binding signal (ETV6)
CATGTA	1.2 fold enrichment (6-mer frequency, TF over GST control)	1.16 fold enrichment (6-mer frequency, TF over GST control)	1.04 fold enrichment (6-mer frequency, TF over GST control)	1.13 fold enrichment (6-mer frequency, TF over GST control)	1.05 fold enrichment (6-mer frequency, TF over GST control)	1.18 fold enrichment (6-mer frequency, TF over GST control)	1.04 fold enrichment (6-mer frequency, TF over GST control)
GGTGTT	1.14 fold enrichment (6-mer frequency, TF over GST control)	1.07 fold enrichment (6-mer frequency, TF over GST control)	1.08 fold enrichment (6-mer frequency, TF over GST control)	1.1 fold enrichment (6-mer frequency, TF over GST control)	1.01 fold enrichment (6-mer frequency, TF over GST control)	1.05 fold enrichment (6-mer frequency, TF over GST control)	1.1 fold enrichment (6-mer frequency, TF over GST control)
GCCAAT	1.11 fold enrichment (6-mer frequency, TF over GST control)	1.05 fold enrichment (6-mer frequency, TF over GST control)	1.06 fold enrichment (6-mer frequency, TF over GST control)	1.07 fold enrichment (6-mer frequency, TF over GST control)	1.06 fold enrichment (6-mer frequency, TF over GST control)	1.1 fold enrichment (6-mer frequency, TF over GST control)	–
CTATCG	1.28 fold enrichment (6-mer frequency, TF over GST control)	1.07 fold enrichment (6-mer frequency, TF over GST control)	1.04 fold enrichment (6-mer frequency, TF over GST control)	1.04 fold enrichment (6-mer frequency, TF over GST control)	1.19 fold enrichment (6-mer frequency, TF over GST control)	1.1 fold enrichment (6-mer frequency, TF over GST control)	1.07 fold enrichment (6-mer frequency, TF over GST control)
TTTAGG	1.22 fold enrichment (6-mer frequency, TF over GST control)	1.02 fold enrichment (6-mer frequency, TF over GST control)	1.11 fold enrichment (6-mer frequency, TF over GST control)	1.09 fold enrichment (6-mer frequency, TF over GST control)	1.19 fold enrichment (6-mer frequency, TF over GST control)	1.07 fold enrichment (6-mer frequency, TF over GST control)	1.19 fold enrichment (6-mer frequency, TF over GST control)
TTAGAA	1.1 fold enrichment (6-mer frequency, TF over GST control)	1.07 fold enrichment (6-mer frequency, TF over GST control)	1.08 fold enrichment (6-mer frequency, TF over GST control)	1 fold enrichment (6-mer frequency, TF over GST control)	1.08 fold enrichment (6-mer frequency, TF over GST control)	1.06 fold enrichment (6-mer frequency, TF over GST control)	1.15 fold enrichment (6-mer frequency, TF over GST control)
TCGATA	1.24 fold enrichment (6-mer frequency, TF over GST control)	1.13 fold enrichment (6-mer frequency, TF over GST control)	1.06 fold enrichment (6-mer frequency, TF over GST control)	1.07 fold enrichment (6-mer frequency, TF over GST control)	1.07 fold enrichment (6-mer frequency, TF over GST control)	1.11 fold enrichment (6-mer frequency, TF over GST control)	1.01 fold enrichment (6-mer frequency, TF over GST control)
CGAGTT	1.08 fold enrichment (6-mer frequency, TF over GST control)	1.16 fold enrichment (6-mer frequency, TF over GST control)	1.07 fold enrichment (6-mer frequency, TF over GST control)	1.02 fold enrichment (6-mer frequency, TF over GST control)	1.08 fold enrichment (6-mer frequency, TF over GST control)	1.12 fold enrichment (6-mer frequency, TF over GST control)	1.13 fold enrichment (6-mer frequency, TF over GST control)
TAGAAA	1.04 fold enrichment (6-mer frequency, TF over GST control)	1.08 fold enrichment (6-mer frequency, TF over GST control)	1.08 fold enrichment (6-mer frequency, TF over GST control)	1.04 fold enrichment (6-mer frequency, TF over GST control)	1.12 fold enrichment (6-mer frequency, TF over GST control)	1.05 fold enrichment (6-mer frequency, TF over GST control)	1.06 fold enrichment (6-mer frequency, TF over GST control)
ATGAAG	1.12 fold enrichment (6-mer frequency, TF over GST control)	1.05 fold enrichment (6-mer frequency, TF over GST control)	1.06 fold enrichment (6-mer frequency, TF over GST control)	1.07 fold enrichment (6-mer frequency, TF over GST control)	1.09 fold enrichment (6-mer frequency, TF over GST control)	1.03 fold enrichment (6-mer frequency, TF over GST control)	1.03 fold enrichment (6-mer frequency, TF over GST control)
CGCTTG	1.06 fold enrichment (6-mer frequency, TF over GST control)	1.01 fold enrichment (6-mer frequency, TF over GST control)	1.22 fold enrichment (6-mer frequency, TF over GST control)	1.09 fold enrichment (6-mer frequency, TF over GST control)	1.01 fold enrichment (6-mer frequency, TF over GST control)	1.06 fold enrichment (6-mer frequency, TF over GST control)	1.11 fold enrichment (6-mer frequency, TF over GST control)
TTGAAC	1.16 fold enrichment (6-mer frequency, TF over GST control)	1.17 fold enrichment (6-mer frequency, TF over GST control)	1.17 fold enrichment (6-mer frequency, TF over GST control)	1.06 fold enrichment (6-mer frequency, TF over GST control)	1.18 fold enrichment (6-mer frequency, TF over GST control)	1.14 fold enrichment (6-mer frequency, TF over GST control)	1.1 fold enrichment (6-mer frequency, TF over GST control)
GGCCTC	1.12 fold enrichment (6-mer frequency, TF over GST control)	1.12 fold enrichment (6-mer frequency, TF over GST control)	1.09 fold enrichment (6-mer frequency, TF over GST control)	1.08 fold enrichment (6-mer frequency, TF over GST control)	1.05 fold enrichment (6-mer frequency, TF over GST control)	1.1 fold enrichment (6-mer frequency, TF over GST control)	1.09 fold enrichment (6-mer frequency, TF over GST control)
AGCTAA	1.1 fold enrichment (6-mer frequency, TF over GST control)	1.05 fold enrichment (6-mer frequency, TF over GST control)	1.15 fold enrichment (6-mer frequency, TF over GST control)	1.02 fold enrichment (6-mer frequency, TF over GST control)	1.1 fold enrichment (6-mer frequency, TF over GST control)	1.1 fold enrichment (6-mer frequency, TF over GST control)	–
CTGAGC	1.06 fold enrichment (6-mer frequency, TF over GST control)	1.14 fold enrichment (6-mer frequency, TF over GST control)	1.15 fold enrichment (6-mer frequency, TF over GST control)	1.16 fold enrichment (6-mer frequency, TF over GST control)	1.16 fold enrichment (6-mer frequency, TF over GST control)	1.01 fold enrichment (6-mer frequency, TF over GST control)	1.16 fold enrichment (6-mer frequency, TF over GST control)
